LmPK inhibitor: qHTS Assay for Inhibitors of Leishmania Mexicana Pyruvate Kinase (LmPK); hit rate 0.37% among 290,000; purified LmPK, Kinase-Glo ATP luminescence, 1 h; Potency, µM (top dose mostly 57.5 µM), for the others: top-dose activity change, negative = inhibition, usual class: inhibitors; Q27686; active = well fitted curve in the direction sought with a large enough effect; inconclusive = small, poorly fitted or top-dose-only effect, or another doubt; inactive = no such curve, though single readings can be large; an effect the other way counts as inactive or inconclusive; also: potency is read from the fitted curve at half-maximal effect; % is scaled to controls: 0 for no effect and ±100 for the full control effect
Target sequence (Q27686 whole entry, looked up): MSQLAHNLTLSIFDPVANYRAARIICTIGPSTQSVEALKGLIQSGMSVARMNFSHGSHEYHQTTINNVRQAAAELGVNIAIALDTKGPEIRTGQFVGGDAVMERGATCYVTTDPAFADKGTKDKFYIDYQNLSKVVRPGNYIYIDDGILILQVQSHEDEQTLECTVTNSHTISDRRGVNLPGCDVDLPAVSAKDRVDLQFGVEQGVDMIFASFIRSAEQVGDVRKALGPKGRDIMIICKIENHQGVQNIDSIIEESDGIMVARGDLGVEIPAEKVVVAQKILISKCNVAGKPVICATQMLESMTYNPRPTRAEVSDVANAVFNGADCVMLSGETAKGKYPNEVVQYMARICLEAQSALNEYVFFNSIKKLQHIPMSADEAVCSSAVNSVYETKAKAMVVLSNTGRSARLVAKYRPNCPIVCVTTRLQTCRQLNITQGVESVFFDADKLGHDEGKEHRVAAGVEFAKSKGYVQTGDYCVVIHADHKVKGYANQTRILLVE
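Purified LmPK (0.1 nM) converted ADP (0.1 mM) to ATP with PEP (0.5 mM) in imidazole buffer pH 7.2 with KCl and MgCl2, 1 h at room temperature. ATP was read by Kinase-Glo luminescence; data normalized to uninhibited and no-enzyme controls.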
CHX counter: Cycloheximide Counterscreen for Small Molecule Inhibitors of Shiga Toxin; cell reporter, cycloheximide protein synthesis inhibition counterscreen; max response, %; hit rate 12% among 300,000; in the data active = max response mostly above about 13%, no sharp cut-off; inactive = mostly below about 14%; also: read at 38.3 µM for the half of the compounds with a filed dose; 0% is about no effect
Giardia FBPA inh: qHTS Assay for Inhibitors of Fructose-1,6-bisphosphate Aldolase from Giardia Lamblia; Potency, µM (series often up to 59.6 µM), for the others: at the highest dose activity, negative = inhibition, hits mostly inhibitors; hit rate 0.71% among 290,000; A8B2U2; purified Giardia FBPA; active = well fitted curve in the direction sought with a large enough effect; inconclusive = small, poorly fitted or top-dose-only effect, or another doubt; inactive = no such curve, though single readings can be large; an effect the other way counts as inactive or inconclusive; also: potency is read from the fitted curve at half-maximal effect; % is scaled to controls: 0 for no effect and ±100 for the full control effect; nearly all actives have a fitted effect of over 55% in size
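40 nM FBPA preincubated 10 min at RT with compound (up to 57.5 uM final), then substrate plus GAPDH/TPI/NAD/arsenate coupling and diaphorase/resazurin added. Fluorescence read after 20 min at RT, 525/598 nm.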
NS1 inh: qHTS Assay for Inhibitors of Influenza NS1 Protein Function; Potency, µM (series often up to 46.1 µM), inactives show top-dose activity, positive = more growth; AID 2326, 2010; hit rate 0.4% among 270,000; also: potency is read from the fitted curve at half-maximal effect; actives are rising curves; nearly all actives have a fitted effect of over 50% in size
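Read-out: OD600 growth recovery of NS1-expressing budding yeast. Cells grown overnight at 30C in -URA glucose medium, washed, resuspended and diluted 1:100 in 2% galactose assay medium, pH 6.0. Same strain lacking NS1 served as positive control.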
Shiga inhibitor: A qHTS for Small Molecule Inhibitors of Shiga Toxin | Vero cells, Shiga toxin protein synthesis inhibition reporter | inhibition, % at 38.7 µM | hit rate 9.2% among 290,000 | AID 2315, 2010; in the data active = inhibition mostly above about 28%, no sharp cut-off; inactive = mostly below about 43%; also: 0% is about no effect
NS1 inh valid: Assay for Inhibitors of Influenza NS1 Protein Function: Hit Validation; shares compounds with NS1 inh; influenza NS1 function cell assay, 15-point titration; activity change, negative = inhibition, % at 32.9 µM; 1,400 tested, under 10 active; AID 492980, 2010; also: 0% is about no effect
Flu PR8 replic: Assay for Inhibitors of Influenza NS1 Protein Function: Influenza virus replication assay in MDCK cells infected with virus A/PR/8/34; MDCK infected influenza A/PR/8/34, virus titer TCID50; stronger effect = lower value; AID 504647, 2011; shares compounds with NS1 inh; virus titer (log TCID50), log10 TCID50 at 5 µM; hit rate 30% among 95; call rule not given here
* marks the source's active call; other numbers are inactive results; u = inconclusive; x = not tested or not shown. In the library only some 14% were active in any assay of this set; here they are far more common. Unless noted, calls follow the shape of the full dose curve.

SMILES | LmPK inhibitor | CHX counter | Giardia FBPA inh | NS1 inh | Shiga inhibitor | NS1 inh valid | others
CC1=C([N+](=O)[O-])C(c2ccc(Cl)cc2)NC(=O)N1C (centres undefined) | 0% | 1 | 11% | 18% | -7 | x
N#CCCn1c(=O)c(-c2ccc(F)cc2)nc2cnc(Oc3cccc(Cl)c3)nc21 | x | x | 2% | x | x | x
CCCOc1cccc(C(=O)NCCNC(=O)c2cnccn2)c1 | 0% | -6 | -6% | -4% | -5 | x
COc1ccc(-c2cnnn2-c2ccc(NC(=O)c3ccc(S(=O)(=O)N4CCCCC4)cc3)cc2)cc1OC | 0% | 7 | 4% | 5µM* | 1 | 31 | Flu PR8 replic=7.3*
Cc1cc(=O)[nH]c(N/N=C/c2c(O)n(-c3ccccc3)c(=O)c3ccccc23)n1 | -4% | 6 | -29% | 10µM* | 15 | -2
COc1ccccc1CN1CCCC(CNC(=O)c2cccc3ccccc23)C1 (centres undefined) | -1% | -3 | 2% | 7% | x | x
COc1ccc(/C=C\C(=O)NCc2ccc3c(c2)cc(C)n3C)cc1OC | 2% | -2 | u | 11µM* | 1 | 5 | Flu PR8 replic=8.5
CC1CCN(S(=O)(=O)N2CCCC(C(=O)NCc3ccccc3Cl)C2)CC1 (centres undefined) | 8% | -2 | 5% | -4% | 3 | x
COC(=O)Cn1c(CN2CCC(Cc3ccccc3)CC2)nc2c1c(=O)n(C)c(=O)n2C | 8% | -1 | -8% | u | -13 | -34
S=C(Nc1ccc(Oc2ccc(NC(=S)NC3CCCCC3)cc2)cc1)NC1CCCCC1 | 1% | 4 | 2% | 11µM* | 37 | -3
COC(=O)c1c(C)oc2ccc(N(C(=O)c3ccncc3)S(=O)(=O)c3ccc4ccccc4c3)cc12 | 1% | -3 | 1% | 11µM* | 12 | 3
CCOC(=O)c1ccc(N=Cc2nc3ccccc3n2C)cc1 | 5% | 11 | 14% | -13% | -6 | x
Nc1ccc(N2CCN(c3ccc(F)cc3)CC2)cc1 | 3% | 2 | 2% | 9% | -9 | x
COc1ccc(NC(=O)Nc2cccc3ccccc23)c(OC)c1 | -2% | -1 | x | 18% | -3 | x
CC1CC(C)CN(S(=O)(=O)N2CCCC(C(=O)NCc3ccccc3Cl)C2)C1 (centres undefined) | 4% | -1 | -4% | u | -7 | -15 | Flu PR8 replic=8
Cc1cc2cc(CNC(=O)c3ccc(S(=O)(=O)N4CCCC4)cc3)ccc2n1C | 0% | -1 | -15% | 10µM* | 19 | 18
CC(C)C(=O)NC(=S)Nc1ccccn1 | -5% | 1 | -29% | -4% | -14 | x
CCc1cc2c(-c3ccccc3)cc(=O)oc2cc1OC(C)C(=O)O (centres undefined) | 0% | -3 | 11% | 10µM* | -4 | 21
CCCCNC(=O)NS(=O)(=O)c1ccc(CO)cc1 | x | -10 | 3% | x | -15 | x
Cc1ccccc1OCc1nc(-c2cccnc2)no1 | 2% | -5 | -7% | 5% | -2 | x
O=C(Nc1ccc2ccccc2c1)c1nn(C23CC4CC(CC(C4)C2)C3)cc1Br | 0% | 10 | 10% | 2% | -7 | x
Cc1ccccc1N=C1SC(CC(=O)Nc2ccc3ccccc3c2)C(=O)N1Cc1ccccn1 (centres undefined) | 4% | 29* | 20% | 14µM* | 48 | -13
CN1CC[C@@]2(CCCN(S(=O)(=O)c3ccccc3)C2)C1 | x | x | -13% | x | x | x
CCc1ccccc1NC(=O)CN(C)C(=O)CSc1nnc(Nc2cccc(C)c2)s1 | 4% | 7 | -6% | -2% | 14 | x
COc1ccc(C(=S)N2CCOCC2)cc1OS(=O)(=O)c1ccc(Br)cc1 | -13% | -2 | x | -3% | -10 | x
SMILES | LmPK inhibitor | CHX counter | Giardia FBPA inh | NS1 inh | Shiga inhibitor | NS1 inh valid | others
Cc1cc(S(=O)(=O)N2CCOCC2)ccc1OCC(=O)Nc1ccc(F)c(Cl)c1 | -1% | -2 | -6% | -9% | -17 | x
NNC(=O)CNC(c1ccccc1)c1cc(Br)ccc1NC(=O)CCN1CCOCC1 (centres undefined) | 6% | 12 | 1% | 10µM* | 3 | u
Cc1ccc(SCC(=O)Nc2ccc3c(c2)C(=O)N(C)C3=O)cc1 | -5% | 1 | -7% | 2.5µM* | -1 | 13
COc1ccccc1/C=C(\NC(=O)c1ccc(OC)c(OC)c1)C(=O)Nc1ccc([N+](=O)[O-])cc1 | 2% | -3 | 3% | 13µM* | -6 | 13
Cc1cc(N2C(=O)C(O)=C(C(=O)c3ccc(C)o3)C2c2cccs2)no1 (centres undefined) | 0% | 1 | 7% | 11µM* | 7 | -26
Cc1ccc2nc(NNC(=O)c3ccc(S(=O)(=O)N4CCc5ccccc5C4)cc3)sc2c1 | 3% | 8 | 11% | 10µM* | 19 | u
COc1ccc(-c2csc(Nc3ccc(S(=O)(=O)Nc4cc(OC)nc(OC)n4)cc3)n2)cc1 | 7% | -2 | -3% | 13µM* | -5 | 20 | Flu PR8 replic=8
CCCCN(CC)CCCNC(=O)c1cn(C)c(=O)c2c1c1ccccc1n2C | 2% | -7 | -1% | 5% | -13 | x
COc1ccc(C(=O)N/C(=C/c2cccc3ccccc23)C(=O)NCCc2c[nH]c3ccccc23)cc1OC | 1% | -5 | -4% | 11µM* | 11 | u
Cn1c(Cn2cnc3ccccc32)nc2ccccc21 | 0% | -7 | -1% | -9% | -10 | x
Cc1ccc(CSc2nc3ccncc3n2CC(=O)Nc2cc(C)cc(C)c2)cc1 | 7% | 8 | 8% | u | 14 | x
O=C(OCn1nnc2ccccc2c1=O)c1ccc2ccccc2n1 | 1% | -1 | -2% | 16µM* | -11 | -17
Cc1onc(-c2ccccc2)c1C(=O)Nc1cccnc1 | -2% | 7 | -3% | 6.3µM* | -18 | 2
COC(=O)[C@@]1(Cc2ccc(F)cc2)[C@H]2c3cc(C(=O)N4CCCC4)n(CCc4c[nH]c5ccc(OC)cc45)c3C[C@H]2CN1C(=O)c1ccccc1 | 0% | -2 | -15% | 13µM* | -15 | 16
O=C(CCC(=O)Nc1cccc([N+](=O)[O-])c1)N/N=C/c1cccs1 | -8% | 19 | x | 9% | 13 | x
Cn1cnnc1SCC(=O)N1N=C2/C(=C/c3ccco3)CCCC2C1c1ccco1 (centres undefined) | 2% | 10 | -12% | 3.5µM* | 6 | 2
COc1ccc(CCNC(=O)CCNC(=O)c2ccccc2Cl)cc1 | 3% | -7 | 0% | 5% | -10 | x
N#C/C(=C/c1ccc([N+](=O)[O-])cc1)C(N)=O | 8% | -3 | -19% | 0% | -9 | x
CCc1nnc(NS(=O)(=O)c2ccc(NC(=O)c3cc(Cl)ccc3[N+](=O)[O-])cc2)s1 | 1% | -4 | -13% | 11µM* | -7 | 29 | Flu PR8 replic=8.3
